Assay outcomes as filed in PubChem BioAssay.
Pf Dd2 growth – P. falciparum Dd2 growth inhibition; SYBR Green, 72 h; active compounds read low; activity change, % at 10 µM; hit rate 2.3% among 94,000; in the data active = activity change below about -80%; inconclusive = no clear call, values can overlap the other calls
Tcruzi prolif – blocks T. cruzi growth in NIH3T3 culture; T. cruzi beta-gal in NIH3T3, GalScreen luminescence, 90 h; inhibition, % at 8.34 µM; hit rate 5.9% among 77,000;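 active = mean inhibition above about 93%, with at least 55% of replicates each passing it, limit read from the data, passing the limit was not always enough; inconclusive = only one of those two conditions holds; inactive = neither condition holds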
C diff HTS – C. difficile growth inhibition | Clostridium difficile clinical isolate growth, OD600, 24 h; active compounds read low | growth activity, negative = inhibition, % at 16 µg/mL (by protocol) | hit rate 0.25% among 86,000 | AID 1259249;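 active = mean growth activity at or below -80% and every replicate also at or below -80%; inconclusive = mean at or below -80% but some replicate above -80%; inactive = mean growth activity above -80%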;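 note: 0% = DMSO wells and -100% = levofloxacin 16 µg/mL wells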
An asterisk follows results filed as active; ? = inconclusive; / = no result shown; ! = a repeat was not active. An excerpt weighted towards active compounds, which were near 6.7% of everything screened.

SMILES	Pf Dd2 growth	Tcruzi prolif	C diff HTS
C[C@@H]1CN([C@@H](C)CO)C(=O)c2cccc(NC(=O)C3CCCCC3)c2O[C@@H]1CN(C)Cc1ccc2c(c1)OCO2	-54.4	20.5	-3.0
C[C@H](CO)N1C[C@H](C)[C@@H](CN(C)C(=O)CN2CCOCC2)Oc2ncc(C3=CCCC3)cc2C1=O	-2.0	32.5	0.8
CNC[C@H]1Oc2cc(C#Cc3ccccc3)ccc2S(=O)(=O)N([C@H](C)CO)C[C@@H]1C	-53.7	/	25.6
COc1ccc2c3c(n(C)c2c1)[C@H](CO)N(CC1CC1)CC31CN(C(=O)c2ccc3c(c2)OCO3)C1	-89.3*	/	1.5
C[C@H](CO)N1C[C@H](C)[C@@H](CN(C)Cc2ccc(C(=O)Nc3ccccc3N)cc2)Oc2ccc(NC(=O)Cc3ccccc3)cc2CC1=O	-83.0*	/	0.6
C[C@@H]1CN([C@@H](C)CO)C(=O)c2cc(NS(C)(=O)=O)ccc2O[C@@H](C)CCCCO[C@@H]1CN(C)Cc1ccccc1	-94.5*	36.1	-3.8
CO[C@H](CN(C)Cc1ccc(-c2ccccn2)cc1)[C@@H](C)CN(C(=O)Nc1ccc(F)cc1)[C@H](C)CO	-31.3	89.7	/
C[C@H](CO)N1C[C@H](C)[C@H](CN(C)S(=O)(=O)c2ccc(Cl)cc2)OCCCC[C@H](C)Oc2ccc(NC(=O)Nc3ccccc3)cc2C1=O	-79.1	93.6	/
CCCC(=O)Nc1ccc2c(c1)C(=O)N(C)[C@@H]1CC[C@@H](CC(=O)NCCN3CCCCC3)O[C@H]1CO2	11.5	3.2	-9.6
C[C@H]1CN([C@@H](C)CO)S(=O)(=O)c2ccc(C#CCN(C)C)cc2O[C@@H]1CN(C)Cc1ccncc1	-27.1	97.4*	1.2
C/C=C/c1cnc2c(c1)C(=O)N([C@@H](C)CO)C[C@@H](C)[C@H](CN(C)Cc1ccccc1F)O2	20.5	/	/
COc1ccc2c3c([nH]c2c1)[C@H](CO)N(Cc1ccc(Cl)cc1)CC31CN(Cc2nccs2)C1	-86.2*	/	10.2
O=C(C[C@H]1C[C@H]2c3cc(NC(=O)Cc4ccncc4)ccc3O[C@H]2[C@H](CO)O1)NCc1ccccn1	16.0	-32.3	/
COc1ccccc1CN1CC[C@@H]2[C@@H](CO)Nc3ccc(-c4cccc(F)c4)cc3[C@@H]21	-67.8	48.8	-5.7
C[C@H]1CCCCO[C@@H](CN(C)C(=O)Nc2ccccc2)[C@@H](C)CN([C@@H](C)CO)C(=O)c2cc(NS(C)(=O)=O)ccc2O1	-26.7	21.6	1.0
CCCNC(=O)C[C@@H]1CC[C@@H]2[C@@H](COc3ccc(NC(=O)NCCC)cc3C(=O)N2C)O1	8.6	/	3.4
CO[C@H]1CN(C)C(=O)c2cc(NS(=O)(=O)c3ccccc3C)ccc2OC[C@@H](C)N(C)C[C@H]1C	-57.5	-18.7	/
O=C(C1CC1)N1C[C@@H]2N[C@H](C1)C2c1ccc(-c2ccccc2F)cc1 (stereo not given in full)	-87.1*!	/	1.0
COc1ccc(NC(=O)N(C)C[C@H]2OCCCC[C@H](C)Oc3ccc(NC(=O)Cc4ccccc4)cc3C(=O)N([C@H](C)CO)C[C@H]2C)cc1	-87.3*	-4.1	0.3
CC(C)NC(=O)N1CCCCN2[C@H](CO)[C@H](c3ccc(C#C[C@@H](C)O)cc3)[C@@H]2C1	-0.7	68.1	0.4
CCNC(=O)[C@H]1[C@H](CO)[C@H]2Cn3c(ccc(C4=CCCCC4)c3=O)[C@@H]1N2Cc1ccncc1	-23.5	5.9	-0.6
COc1ccc2c3c(n(C)c2c1)[C@H](CO)NCC31CN(Cc2ccc(F)cc2)C1	-84.5*	/	75.4
C[C@H](CO)N1C[C@H](C)[C@@H](CN(C)C(=O)Nc2cccc3ccccc23)OCCCC[C@H](C)Oc2ccc(NS(=O)(=O)c3ccccc3)cc2C1=O	-54.1	/	/
C[C@H](C(=O)N(C)C[C@@H]1OCc2ccccc2-c2c(n(C)c3ccccc23)C(=O)N([C@@H](C)CO)C[C@@H]1C)c1ccccc1	-83.3*	/	-5.9
CCCN(C)C[C@H]1Oc2cc(C#Cc3ccccc3F)ccc2S(=O)(=O)N([C@H](C)CO)C[C@H]1C	-74.1	80.2	10.4
SMILES	Pf Dd2 growth	Tcruzi prolif	C diff HTS
C[C@H]1CN([C@@H](C)CO)C(=O)Cc2cc(NC(=O)C3CC3)ccc2O[C@H]1CN(C)S(=O)(=O)c1ccc(F)cc1	-3.0	24.2	-5.6
N#Cc1ccc(-c2ccc([C@@H]3[C@@H](CO)N4CCCCN(C(=O)Nc5ccc(F)cc5)C[C@H]34)cc2)cc1	-18.8	23.2	17.1
Cn1cnc(S(=O)(=O)N2C[C@H](O)COC[C@@H]3O[C@H](CC(=O)N4CCN(c5ccccc5)CC4)CC[C@H]32)c1	5.7	-106.4	1.6
COc1ccc(C#Cc2ccc([C@H]3[C@H]4CN(C(=O)c5ccc(F)cc5)CC(=O)N4[C@H]3CO)cc2)cc1	-85.1*	/	-2.1
C[C@@H]1CCCCO[C@H](CN(C)S(=O)(=O)c2ccc(F)cc2)[C@@H](C)CN([C@H](C)CO)C(=O)c2cc(NC(=O)C3CCCCC3)ccc2O1	-47.7	25.4	-9.0
C[C@H]1CN([C@@H](C)CO)C(=O)c2cccc(NC(=O)CCCCCC(=O)Nc3ccccc3N)c2O[C@H]1CN(C)CC1CCCCC1	-82.9*	/	-3.4
CCC(=O)N1CC[C@@H]2[C@@H](CO)N(C)c3ccc(-c4cccc(F)c4)cc3[C@@H]21	6.3	27.5	-0.8
O=C(C[C@@H]1C[C@H]2c3cc(NC(=O)c4ccc5c(c4)OCO5)ccc3O[C@H]2[C@H](CO)O1)NCc1cccc(F)c1	-63.6	73.6	2.5
COc1ccccc1CNC(=O)C[C@H]1C[C@H]2c3cc(NC(=O)Cc4ccncc4)ccc3O[C@H]2[C@H](CO)O1	-86.7*	-9.6	0.1
CCC(=O)N[C@H]1C=C[C@H](CC(=O)NCc2ccccc2OC)O[C@H]1CO	9.2	-63.4	3.1
C[C@H](CO)N1C[C@H](C)[C@H](CN(C)S(=O)(=O)c2cccc(F)c2)Oc2cc(C#CCN(C)C)ccc2S1(=O)=O	-0.7	/	0.9
O=C(c1ccc(F)cc1)N1C[C@@H]2N[C@H](C1)C2c1ccc(-c2ccccc2F)cc1 (stereo not given in full)	-32.4	/	70.9
Cc1ccc(S(=O)(=O)Nc2ccc3c(c2)C(=O)N([C@@H](C)CO)C[C@@H](C)[C@@H](CN(C)C(=O)Nc2cccc4ccccc24)OCCCC[C@H](C)O3)cc1	-84.2*	92.4	2.8
C[C@@H]1CCCCO[C@@H](CN(C)S(=O)(=O)c2ccc(Cl)cc2)[C@H](C)CN([C@H](C)CO)C(=O)c2cc(NC(=O)c3ccccc3)ccc2O1	-85.1*	90.4	1.9
COc1ccc2c3c([nH]c2c1)[C@@H](CO)N(Cc1nccs1)CC31CCN(C(=O)C2CCC2)CC1	-50.8	/	-2.6
COc1ccc2c3c(n(C)c2c1)[C@@H](CO)N(C(=O)C1CC1)CC31CCN(C(=O)CN(C)C)CC1	-84.3*	/	-4.0
C[C@@H]1CN([C@@H](C)CO)C(=O)c2cccc(NC(=O)c3ccc(-c4nccs4)cc3)c2O[C@@H]1CN(C)Cc1ccccc1	-21.0	71.1	-6.4
C[C@@H]1CCCCO[C@H](CN(C)C(=O)CCCN(C)C)[C@H](C)CN([C@@H](C)CO)C(=O)c2cc(NC(=O)Nc3ccc(C(F)(F)F)cc3)ccc2O1	-88.0*	62.0	/
Cc1ccc(S(=O)(=O)Nc2ccc3c(c2)C(=O)N([C@H](C)CO)C[C@H](C)[C@H](CN(C)Cc2ccc4c(c2)OCO4)OCCCC[C@H](C)O3)cc1	-76.2	62.5	9.5
